Sampled rows, rich in hits. Any-hit rate of the full collection: about 3.4%.
KAT2A inh – GCN5L2 (KAT2A) acetyltransferase inhibition | Q92830 | GCN5L2 HAT assay, ThioGlo1 CoA-SH fluorescence | Potency, µM (doses to about 58.9 µM), without a hit: at the highest dose activity change, negative = inhibition, usual class: inhibitors | actives 0.21% (n = 390,000) | AID 504327; also: % is scaled to controls: 0 for no effect and ±100 for the full control effect
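Enzyme at 20nM final was mixed with library compounds for 15 min at room temperature. Peptide H3(1-25) at 75uM, acetyl-CoA at 70uM and ThioGlo1 at 50uM were then added. Plates were read immediately and after 20 min (Ex340nm/Em540nm).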
PLK1 PBD block – inhibitors of human PLK1 polo-box domain binding. Plk1 PBD binding of FITC phosphopeptide, fluorescence polarization. Potency, µM, for inactives: max response, negative = inhibition, hits mostly inhibitors. actives 2.8% (n = 360,000). AID 720504; also: series mostly up to about 57 µM; % is scaled to controls: 0 for no effect and ±100 for the full control effect; nearly all actives have a fitted effect of over 65% in size
VDR inh – vitamin D3 receptor (human) inhibition | P11473 | VDR-SRC2-3 peptide fluorescence polarization, 2 h | Potency, µM, inactives show max response, negative = inhibition, actives largely listed as inhibitors | actives 0.93% (n = 400,000) | AID 504847; also: % is scaled to controls: 0 for no effect and ±100 for the full control effect
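Reagent solutions, kept cold and dark, are dispensed first; compounds are then pinned in at 23 nl, plates briefly spun, and incubated 2 h at ambient temperature. Inhibition of VDR–SRC2-3 peptide binding is read by fluorescence polarization.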
GLS inhibitor – blocks human kidney-isoform glutaminase activity; O94925; GLS enzymatic activity, qHTS titration; Potency, µM (top dose mostly 45.5 µM), for the others: at the highest dose activity change, negative = inhibition, hits mostly inhibitors; actives 0.21% (n = 410,000); also: % is scaled to controls: 0 for no effect and ±100 for the full control effect
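Human kidney-isoform GLS in 45 mM KH2PO4 pH 8.2, 0.02% Tween-20, with compound, started with 1mM L-Glutamine (added stock). Glutamate oxidase/HRP/Amplex red coupled fluorescence read at start and after 30 min at RT.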
Mito fusion act – inhibitors of mitochondrial division or activators of mitochondrial fusion; S. cerevisiae fusion-defective mutant growth rescue, CellTiterGlo 48 h; actives 0.23% (n = 320,000); AID 485298; Potency, µM (titrated, usually from 46.1 µM), without a hit: at the highest dose growth rescue (activation), hits mostly activators; also: % of control where 0% means no effect; nearly all actives have a fitted effect of over 45% in size
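Temperature-sensitive fusion-defective S. cerevisiae (e.g. fzo1-1, mgm1-5) were grown with compound in YPEG medium (3% ethanol, 3% glycerol) for 48 hours at 37C. Growth rescue was measured as viability by CellTiterGlo luminescence after 10 minutes at ambient.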
PKM2 act – activators of human pyruvate kinase M2. purified PKM2, Kinase-Glo ATP luminescence, activation; response scale: 0% is enzyme alone, no compound. Potency, µM (top dose mostly 57.5 µM), inactives show top-dose activation, most hits filed as activators. actives 0.34% (n = 260,000); also: % is scaled to controls: 0 for no effect and ±100 for the full control effect; nearly all actives have a fitted effect of over 55% in size
Target sequence (P14618 whole entry, looked up): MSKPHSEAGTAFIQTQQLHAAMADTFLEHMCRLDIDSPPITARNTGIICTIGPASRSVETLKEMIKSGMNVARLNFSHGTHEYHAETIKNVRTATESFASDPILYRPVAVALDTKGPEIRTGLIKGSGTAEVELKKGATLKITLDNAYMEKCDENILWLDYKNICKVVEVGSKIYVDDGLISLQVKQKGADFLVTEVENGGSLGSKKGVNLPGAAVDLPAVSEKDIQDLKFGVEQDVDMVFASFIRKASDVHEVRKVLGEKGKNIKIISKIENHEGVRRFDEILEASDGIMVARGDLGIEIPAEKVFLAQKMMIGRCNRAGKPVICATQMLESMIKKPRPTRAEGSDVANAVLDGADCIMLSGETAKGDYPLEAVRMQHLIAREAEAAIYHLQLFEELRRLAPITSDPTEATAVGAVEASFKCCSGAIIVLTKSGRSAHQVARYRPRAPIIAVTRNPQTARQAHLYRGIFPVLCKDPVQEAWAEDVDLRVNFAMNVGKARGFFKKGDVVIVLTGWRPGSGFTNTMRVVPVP
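hPK-M2, >95% pure; 0.1 mM ADP / 0.5 mM PEP final; imidazole pH7.2 buffer w/ 7 mM MgCl2, 50 mM KCl; 1 h RT; Kinase-Glo lum. Intermediate enzyme activity for dual inhibitor/activator qHTS.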
TbPYK confirm – Trypanosoma brucei pyruvate kinase inhibition, cherry-pick confirmation; AID 720569; actives 67% (n = 890); shares compounds with PLK1 PBD block; recombinant TbPYK, Kinase-Glo ATP luminescence; Potency, µM (series often up to 76.9 µM), for the others: at the highest dose activity change, negative = inhibition, usual class: inhibitors; also: % is scaled to controls: 0 for no effect and ±100 for the full control effect; nearly all actives have a fitted effect of over 70% in size
TbPYK orthogonal – inhibits T. brucei pyruvate kinase in orthogonal ADP-Glo assay; actives 62% (n = 890); recombinant TbPYK, ADP-Glo luminescence, 60 min; Potency, µM (top dose mostly 76.9 µM), for inactives: at the highest dose activity change, negative = inhibition, hits mostly inhibitors; shares compounds with PLK1 PBD block; also: % is scaled to controls: 0 for no effect and ±100 for the full control effect; nearly all actives have a fitted effect of over 75% in size
* = called active by the depositor; u = inconclusive; x = no result given; [ ] = dose if it differs, or a comment. Calls follow the shape of the dose curve; as a rule, active = well fitted curve in the direction sought with a large enough effect; inconclusive = small, poorly fitted or top-dose-only effect, or another doubt; inactive = no such curve, though single readings can be large; an effect the other way counts as inactive or inconclusive. Potency is read from the fitted curve at half-maximal effect.

SMILES | KAT2A inh | PLK1 PBD block | VDR inh | GLS inhibitor | Mito fusion act | PKM2 act | TbPYK confirm | TbPYK orthogonal
COC(=O)N1CCC2(CCCN(Cc3nccs3)C2)CC1 | -2% | x | 5% | x | x | x | x | x
O=C(NC(=S)NNC(=O)c1ccccc1[N+](=O)[O-])c1ccc(Br)cc1 | -13% | u | -22% | 8% | 3% | 1%[11.5 µM] | u | u
CCCCC[C@H](O)/C=C/[C@@H]1[C@H]2C/C(=C/CCCC(=O)O)C[C@H]2C[C@H]1O | -11% | x | -3% | x | x | x | x | x
CC(CCc1ccccc1)NC(=O)/C=C/c1ccccc1 (stereo not given) | -2% | -3% | 9% | 12% | 5% | 0% | x | x
O=C(Nc1ccccn1)C(=O)Nc1ccccn1 | -4% | -5% | -11% | 2% | 1% | -40% | x | x
Cc1ccc(CN2CCN(/N=C/c3ccc(O)c(O)c3)CC2)cc1 | -25% | u | -19% | u | 1% | 6% | 14µM* | 16µM*
CC(C)NC(=S)NNc1ncnc2sc3c(c12)CC(C)(C)OC3 | x | -15% | -5% | 17% | x | x | x | x
COc1ccc2nc3n(c(=O)c2c1)-c1ccc(Cl)cc1C(=O)NC3Cc1ccc(O)cc1 (stereo not given) | x | -1% | 4% | 2% | x | x | x | x
Cc1ccc(-c2cc(C(=O)N3CC(C)CC(C)C3)c3ccccc3n2)o1 (stereo not given) | -15% | 24µM* | u | 1% | 5% | 27% | 25µM* | 35µM*
N#Cc1c(NC(=O)CCC(=O)O)sc2c1CCCCC2 | 3% | 27µM* | 0% | -1% | 2% | 3% | u | u
c1ccc2c(c1)ncc1nncn12 | 0% | x | -16% | 9% | x | x | x | x
CN(C)c1ccc(/C=C/c2ccc3ccccc3[n+]2C)cc1 | -7% | 11% | 20% | 16% | -16% | -32% | u | 2%
CC(=O)c1ccc(NC(=O)CSc2nnc(-c3ccco3)c(-c3ccco3)n2)cc1 | u | 13µM* | 22µM* | -19% | 7% | u | 28µM* | 32µM*
CCOC(=O)CNC(=O)CSc1nnc(-c2ccco2)n1Cc1ccco1 | 1% | -5% | 6% | -10% | -1% | -9% | 3.5µM* | 14µM*
Cc1ccc2nc3c(nc2c1C)CCCC3 | 19% | -8% | -2% | 6% | -22% | x | x | x
S=C(NCc1cccs1)Nc1ccccc1 | 4% | -9% | -10% | 2% | -5% | 1% | x | x
O=C1c2ccccc2C(=O)c2c(Nc3ccc(CCO)cc3)ccc(O)c21 | -3% | -10% | u | 12% | -30% | -13% | x | x
O=C1C=CC(=O)N1c1ccc(Nc2ccccc2)cc1 | x | 24µM* | u | 33% | x | x | u | u
O=[N+]([O-])c1cc(-c2ccc(C(=S)N3CCOCC3)o2)ccc1Cl | u | 2.7µM* | 10µM* | -15% | 16% | -12% | 16µM* | 16µM*
CC1CN2C(c3ccc([N+](=O)[O-])cc3)=CSC2=N1 (stereo not given) | -9% | u | u | -22% | 0% | 1% | 6.3µM* | 13µM*
COc1ccc(Cn2c(=S)[nH]c3ccsc3c2=O)cc1 | 2% | -10% | -10% | -11% | 6% | 0% | 5µM* | 5.6µM*
O=c1o[nH]c(-c2ccccc2)c1-c1ccccc1 | x | -11% | 2% | -4% | x | x | x | x
CCOC(=O)c1cnc(N2CCN(c3ccc(C)cc3C)CC2)c2ccccc12 | -10% | x | 6% | -6% | x | x | x | x
CC1(C)CC(=O)C2=C(C1)OC1=C(C(=O)CC(C)(C)C1)C2c1ccc(O)c([N+](=O)[O-])c1 | 3% | -3% | 5% | 7% | -1% | -1% | x | x
Cc1ccc(/C=C/C(=O)NCC2COc3ccccc3O2)o1 (stereo not given) | u | u | u | 0% | -5% | 27% | 25µM* | 22µM*
SMILES | KAT2A inh | PLK1 PBD block | VDR inh | GLS inhibitor | Mito fusion act | PKM2 act | TbPYK confirm | TbPYK orthogonal
CCCn1c(N)c(C(=O)CSc2nnc(-c3ccoc3C)n2C)c(=O)n(C)c1=O | -1% | -12% | 5% | 3% | -4% | x | x | x
O=C1C=CC(=O)N1c1ccc2ccccc2c1 | x | 8.4µM* | 79µM* | 12% | x | x | 25µM* | u
O[C@@H]1CN(Cc2ccc(-n3cccn3)cc2)CC[C@H]1N1CCN(c2ccccc2F)CC1 | -22% | -1% | -6% | 15% | -1% | 4% | x | x
Cc1sc2ccccc2[n+]1CC(=O)O | 5% | u | 22µM* | -1% | 5% | 8% | 3.5µM* | 13µM*
COc1cccc(NC(=O)CCC2CCN(C(=O)c3cncs3)CC2)c1 | -1% | -3% | u | 5% | -3% | -1% | 20µM* | u
Cc1cccc(N2CCN(C(=O)CN3C(=O)COc4ccc(S(=O)(=O)N5CCC(C)CC5)cc43)CC2C)c1 (stereo not given) | -5% | x | 13% | 19% | x | x | x | x
COc1cc(N2C(=O)C=CC2=O)c(OC)cc1Cl | u | 3µM* | 28µM* | 5% | -6% | 8.9µM* | 4.5µM* | 7.1µM*
COc1cc(C2Nn3c(nnc3-c3ccccc3OC)S2)ccc1O (stereo not given) | -7% | 21µM* | 1% | 64% | -3% | -16% | 0.22µM* | 4µM*
C=C1C(=O)C23CCC4C(C)(C(=O)OC)CCCC4(C)C2CCC1(O)C3 (stereo not given) | x | u | u | 13% | x | x | 10µM* | 14µM*
Cc1csc2ncnc(N3CCN(C(=S)Nc4ccc(F)cc4F)CC3)c12 | -5% | 0% | -12% | 9% | -8% | 5% | x | x
COc1ccc(OC)c(S(=O)(=O)Nc2cc3c(cc2N2CCCC2)n(C)c(=O)c(=O)n3C)c1 | -7% | 21µM* | u | u | 12% | 0%[0.46 µM] | -21% | u
N#C/C(=C/c1ccc(N2CCOCC2)o1)c1ccc(Cl)cc1 | -22% | 6% | u | -11% | -4% | 1.3µM* | u | 35µM*
Cc1ccc(/C=C/C(=O)NC2CCCCCCC2)o1 | u | 24µM* | u | 10µM* | 10% | 13% | u | u
COCCN=c1scc(-c2ccccc2)n1/N=C/c1c[nH]c2ccccc12 | u | -14% | 6% | 3% | u | -7% | x | x
CC(C)c1ccc(C2CC(=O)N3CN(Cc4ccco4)CSC3=C2C#N)cc1 (stereo not given) | u | 27µM* | 40µM* | -4% | 3% | 13% | 0.14µM* | 0.45µM*

Screens as filed in PubChem.
